This is a sample that favours compounds with a hit; in the whole collection about 2.4% have one here.
D2 ag-1 = activates the human D2 dopamine receptor | P14416 | HEK293 T-REx D2 cells, calcium flux agonist mode | activation, % at 2 µM | actives 0.53% (n = 340,000) | AID 485358;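 active = activation over 3 SD above normal in the single-dose calcium agonist read, cut at about 30% in these data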; note: 0% is about no effect
Target sequence (P14416 whole entry, looked up): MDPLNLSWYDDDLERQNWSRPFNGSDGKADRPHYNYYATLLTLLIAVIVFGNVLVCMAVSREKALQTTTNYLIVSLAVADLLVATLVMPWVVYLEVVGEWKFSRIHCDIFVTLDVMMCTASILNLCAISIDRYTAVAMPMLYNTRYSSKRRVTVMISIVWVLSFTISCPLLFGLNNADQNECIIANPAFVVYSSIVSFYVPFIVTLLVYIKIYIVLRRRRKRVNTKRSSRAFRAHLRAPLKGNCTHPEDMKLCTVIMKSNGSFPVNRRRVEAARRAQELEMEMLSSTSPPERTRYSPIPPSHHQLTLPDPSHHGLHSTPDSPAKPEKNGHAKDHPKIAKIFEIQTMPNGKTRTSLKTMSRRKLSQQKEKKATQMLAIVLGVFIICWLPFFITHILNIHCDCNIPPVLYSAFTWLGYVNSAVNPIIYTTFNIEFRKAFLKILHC
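Agonism is scored from calcium flux in a force-coupled, inducible HEK293 cell line expressing D2, read kinetically for 180 s after compound addition against dopamine controls.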
B2AR arrestin = agonists driving beta-arrestin recruitment to human beta2-adrenergic receptor. beta-arrestin recruitment to beta2AR, cell-based reporter. Potency, µM (highest dose often 46.1 µM), inactives show at the top dose activation, most hits filed as activators. actives 0.02% (n = 330,000); active = well fitted activation curve with a large enough effect; inconclusive = small, poorly fitted or top-dose-only effect;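 note: potency is the fitted concentration of half-maximal effect; 0% = DMSO controls and full agonism = EC100 isoproterenol or metaproterenol; nearly all actives have a fitted effect of over 65% in size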
D2 PAM-1 = D2 dopamine receptor (human) potentiation; HEK293 T-REx D2, calcium flux, EC20 dopamine potentiation; actives 0.34% (n = 340,000); potentiation, % at 10 µM; P14416;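 active = potentiation over 3 SD above the plate norm, cut at about 30% in these data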; note: 0% is about no effect
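Potentiation of an EC20 dopamine calcium response is measured in a force-coupled, tetracycline-inducible Hek293 Trex D2 line. Compound-only kinetic reads over 180 s flag agonists before dopamine addition.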
D2 ag-2 = activates the human D2 dopamine receptor. activation, % (test concentration not listed). DiscoveRx PathHunter D2 beta-arrestin, luminescence, 90 min; 100% = 57 uM dopamine signal. AID 624465. P14416. actives 0.084% (n = 360,000); in the data active = activation above about 40%; inconclusive = between about 15% and that limit
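DiscoveRx PathHunter D2 beta-arrestin cells (2,100/well) attached overnight, then compound-stimulated 90 min at 37 C in HBSS/10 mM HEPES/0.1% Tween-20 buffer; beta-galactosidase complementation read by luminescence after 1 h at ambient temperature. Dopamine 57 uM final (EC100) as control.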
D2 antag = antagonists of human D2 dopamine receptor; P14416; HEK293 TREx D2 cells, calcium flux, dopamine EC80; inhibition, % at 10 µM; actives 2% (n = 340,000); AID 485344; in the data active = inhibition above about 30%; inactive = below that, where a call was filed; note: 0% is about no effect
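Measurement of antagonist activity uses fluorescent calcium dye in inducible HEK293 T-REx D2 cells: 10 s baseline, compound addition with 180 s read, EC80 dopamine addition with a further 180 s read.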
D2 PAM-2 = positive allosteric modulators of human D2 dopamine receptor; P14416; DiscoveRx D2 beta-arrestin cells, luminescence, 90 min; 100% = 57 uM dopamine signal; potentiation, % (no concentration beside the values); actives 0.23% (n = 360,000); in the data active = potentiation above about 50%; inconclusive = mostly about 30% to 49%
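D2 cells co-treated with compound plus 50 nM dopamine (EC20) for 90 min at 37 deg C to detect potentiation. Beta-arrestin recruitment was read as enzyme-fragment luminescence after 1 h at ambient temperature. Full response was set by 57 uM dopamine.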
* = called active by the depositor; ? = inconclusive; . = no result shown.

SMILES	D2 ag-1	B2AR arrestin	D2 PAM-1	D2 ag-2	D2 antag	D2 PAM-2
Cc1ccc(S(=O)(=O)N[C@H](C(=O)OCC(=O)NC(=O)C2CCCCC2)C(C)C)cc1	.	0%	.	2	.	6
CCC(NC(=O)c1ccc([N+](=O)[O-])cc1[N+](=O)[O-])c1ccccc1 (centres undefined)	1	0%	7	11	-2	74*
CCc1nnc(NC(=O)CN2C(=O)/C(=C/c3cc(OC)c(OC)c(OC)c3)SC2=S)s1	1	0%	31*	-5	-5	-15
COc1ccc(CNC(=O)Cn2c(SCC(=O)N(C)c3ccccc3)nc3ccccc32)cc1	0	.	7	.	.	.
Cc1cc(NC(=O)C2C3C(=O)N(CC4CCCO4)C(C(=O)NCc4ccccc4)C34C=CC2(C)O4)no1 (centres undefined)	1	0%	6	-2	33*	-5
CCC(=O)N1CCc2cc(Br)cc(S(=O)(=O)N3CCC(C(=O)Nc4ccccc4F)CC3)c21	-1	.	12	.	.	.
COc1cc(-c2noc(C3CCCN(C(=O)c4ccccc4)C3)n2)cc(OC)c1OC (centres undefined)	-1	0%	10	5	1	1
O=C(NCc1ccco1)c1ccc(Cn2c(=S)[nH]c3ccccc3c2=O)cc1	0	0%	-5	-2	-16	2
CC1CCCCC1NC(=O)C1CCN(c2c3c(nc4ncnn24)CCC3)CC1 (centres undefined)	-2	0%	-2	-4	34*	0
CC(C)CC(=O)N1CCC(N2CCN(c3ccccc3)CC2)CC1	0	1%	6	?	-6	?
O=C(NCC1(c2ccccc2)CCCC1)C1(c2ccccc2)CCCC1	0	0%	0	-3	-6	-26
Cc1cc(C)cc(NC(=O)CCC(=O)Nc2nnc(C(C)C)s2)c1	0	0%	-21	-4	33*	-28
COc1ccccc1-n1c(SCC(=O)Nc2nnc(C)s2)nc2c(c1=O)SCC2	1	0%	31*	1	6	0
CC(=O)Nc1ccc(-c2csc(NC(=O)CC(NC(C)=O)c3ccccc3)n2)cc1 (centres undefined)	0	-1%	36*	0	4	2
N/C(Cc1ccc(Cl)cc1Cl)=N\OC(=O)c1ccccc1	0	0%	-14	63*	-43	22
CC1CCN(CCCCOc2ccc(C(C)(C)C)cc2)CC1	1	0%	-20	2	33*	-13
O=C(c1ccco1)N1CCN(C(c2ccccn2)c2nnnn2C2CCCC2)CC1 (centres undefined)	0	8%	35*	-1	-13	7
COc1ccc(CNC(=O)CN(C(=O)c2snc(C(N)=O)c2N)c2ccc(F)cc2)cc1	0	0%	15	-2	-19	-5
CCCCN(C(=O)c1ccccc1F)c1c(N)n(CCC)c(=O)[nH]c1=O	-1	0%	-7	1	-1	2
CCCNCC1COc2ccccc2O1 (centres undefined)	13	0%	-29	0	33*	-14
N#CCSc1ncccc1-c1nc2ccccc2[nH]1	1	0%	37*	-1	14	-4
CCOc1ccc(NC(=O)CNC(=O)c2ccc(OC)c(OC)c2)cc1	0	.	-8	0	8	-5
Cc1cccc(C(=O)NC(=S)NNC(=O)c2ccccc2Cl)c1	31*	0%	6	1	25	-12
Cc1ccccc1NC(=O)NCCCN1CCN(C)CC1	0	0%	9	2	3	5
CCOC(=O)C1=C(C)NC(=S)N(C(C)=O)C1c1ccccc1 (centres undefined)	0	0%	-1	-1	32*	-3
CCSc1nnc2c(n1)OC(c1sccc1C)N(C(C)=O)c1ccccc1-2 (centres undefined)	1	.	1	.	.	.
O=C1CCNc2cc3ccccc3cc21	0	0%	28	15	6	55*

Source: PubChem BioAssay
